Source: PubChem BioAssay
This is a sample that favours compounds with a hit; in the whole collection about 6.8% have one here.
T cruzi growth-1 – inhibitors of T. cruzi proliferation | T. cruzi beta-gal in NIH3T3, GalScreen luminescence, 90 h | inhibition, % at 8.34 µM | 77,000 compounds, 5.9% hits;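 active = mean inhibition above about 93%, with at least 55% of replicates each passing it, limit read from the data, passing the limit was not always enough; inconclusive = only one of those two conditions holds; inactive = neither condition holds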
Pf Dd2 inh – P. falciparum Dd2 growth inhibition; activity change, % at 10 µM; 94,000 compounds, 2.3% hits; AID 1159554; SYBR Green, 72 h; active compounds read low; in the data active = activity change below about -80%; inconclusive = no clear call, values can overlap the other calls
C diff HTS – inhibitors of Clostridium difficile growth. AID 1259249. Clostridium difficile clinical isolate growth, OD600, 24 h; active compounds read low. 86,000 compounds, 0.25% hits. growth activity, negative = inhibition, % at 16 µg/mL (by protocol);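 active = mean growth activity at or below -80% and every replicate also at or below -80%; inconclusive = mean at or below -80% but some replicate above -80%; inactive = mean growth activity above -80%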
T cruzi growth-2 – blocks T. cruzi growth in NIH3T3 host cells; shares compounds with T cruzi growth-1; T. cruzi beta-gal in NIH3T3, GalScreen luminescence, 90 h; inhibition, % at 8.35 µM; 5,600 compounds, 72% hits; AID 651739;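 active = mean replicate inhibition above about 95% and at least 55% of replicates individually reaching it, limit read from the data; inconclusive = only one of the two criteria is met; inactive = neither criterion is met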
T cruzi growth-3 – Trypanosoma cruzi proliferation inhibition | shares compounds with T cruzi growth-1 | T. cruzi beta-gal in NIH3T3, GalScreen luminescence, 90 h | inhibition, % at 2.09 µM | 5,600 compounds, 21% hits | AID 651740;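 active = mean inhibition above about 95%, with at least 55% of replicates also reaching it, limit read from the data; inconclusive = meets just one of the two conditions; inactive = meets neither condition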
NIH3T3 tox – NIH/3T3 (mouse) viability loss; NIH/3T3 viability, CellTiter-Glo ATP luminescence, 90 h; shares compounds with T cruzi growth-1; cytotoxicity (signal decrease), % at 8.35 µM; 5,600 compounds, 14% hits;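 active = mean signal decrease across replicates above about 35% based on untreated-well scatter, with enough replicates individually passing, limit read from the data; inconclusive = no rule stated though some were filed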
NIH3T3 tox 2 – kills mouse NIH/3T3 fibroblasts; shares compounds with T cruzi growth-1; NIH/3T3 viability, CellTiter-Glo ATP luminescence, 90 h; inhibition, % at 24.9 µM; 5,600 compounds, 56% hits;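 active = mean loss of cell viability signal at or above a set limit, and enough replicates individually reaching it; inconclusive = meets only the mean limit or only the replicate share; inactive = meets neither condition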
A number is an active result; - = inactive; ? = inconclusive; . = not tested or not shown.

SMILES | T cruzi growth-1 | Pf Dd2 inh | C diff HTS | T cruzi growth-2 | T cruzi growth-3 | NIH3T3 tox | NIH3T3 tox 2
C[C@@H]1CN([C@H](C)CO)C(=O)c2cc(NC(=O)CCCN(C)C)ccc2O[C@@H](C)CCCCO[C@@H]1CN(C)C(=O)NC1CCCCC1 | - | - | - | . | . | . | .
Cc1noc(C)c1S(=O)(=O)N(C)C[C@H]1OCCCC[C@H](C)Oc2ccc(NC(=O)c3ccccc3)cc2C(=O)N([C@H](C)CO)C[C@H]1C | - | - | - | . | . | . | .
CO[C@H]1CN(C)C(=O)c2cc(NC(=O)CC(F)(F)F)ccc2OC[C@@H](C)N(C(=O)C2CC2)C[C@H]1C | . | - | - | . | . | . | .
Cc1ccc(S(=O)(=O)Nc2ccc3c(c2)C(=O)N([C@@H](C)CO)C[C@H](C)[C@@H](CN(C)Cc2ccc(C(=O)O)cc2)O3)cc1 | - | - | - | . | . | . | .
Cc1noc(C)c1NC(=O)N(C)C[C@H]1Oc2c(NS(=O)(=O)c3ccc(Cl)cc3)cccc2C(=O)N([C@H](C)CO)C[C@@H]1C | - | - | - | . | . | . | .
Cc1ccc(S(=O)(=O)N(C)C[C@H]2Oc3ccc(NS(=O)(=O)c4ccccc4)cc3C(=O)N([C@@H](C)CO)C[C@H]2C)cc1 | - | - | - | . | . | . | .
C[C@@H]1CCCCO[C@@H](CN(C)C(=O)C2CCCCC2)[C@@H](C)CN([C@@H](C)CO)C(=O)c2cc(NC(=O)Nc3ccc(C(F)(F)F)cc3)ccc2O1 | 120 | ? | - | 96 | 117 | 38 | 64
CNC[C@H]1Oc2c(NS(=O)(=O)c3cn(C)cn3)cccc2C(=O)N([C@H](C)CO)C[C@@H]1C | - | - | - | . | . | . | .
COCC(=O)Nc1ccc2c(c1)C(=O)N(C)C[C@@H](OC)[C@H](C)CN[C@H](C)CO2 | - | - | - | . | . | . | .
COc1cccc(-c2ccc([C@H]3[C@@H](CO)N4CCCCN(C(=O)c5ccc(F)cc5)C[C@H]34)cc2)c1 | 108 | - | - | 108 | - | - | 104
O=C(Nc1ccccc1F)N1CCCCN2[C@@H](CO)[C@H](c3ccc(C4=CCCC4)cc3)[C@@H]2C1 | - | - | - | . | . | . | .
C[C@@H]1CN([C@H](C)CO)C(=O)c2cccc(NC(=O)Nc3cccc4ccccc34)c2O[C@H]1CN(C)S(=O)(=O)c1cn(C)cn1 | - | - | - | . | . | . | .
C[C@@H]1CN([C@@H](C)CO)C(=O)c2cc(NS(=O)(=O)c3ccc(Cl)cc3)ccc2O[C@H]1CN(C)Cc1ccc(C(=O)Nc2ccccc2N)cc1 | - | - | - | . | . | . | .
CO[C@@H]1CN(C)C(=O)c2cc(NS(C)(=O)=O)ccc2OC[C@H](C)N(CC2CCCCC2)C[C@H]1C | - | - | . | . | . | . | .
CS(=O)(=O)Nc1ccc2c(c1)[C@H]1C[C@@H](CC(=O)NCc3ccncc3)O[C@@H](CO)[C@H]1O2 | 107 | - | - | - | - | - | -
C[C@@H]1CN([C@@H](C)CO)C(=O)c2cccc(NS(=O)(=O)c3ccc(Cl)cc3)c2O[C@@H]1CN(C)S(=O)(=O)c1cn(C)cn1 | - | - | - | . | . | . | .
O=C(C[C@@H]1C[C@@H]2c3cc(NC(=O)c4ccc5c(c4)OCO5)ccc3O[C@@H]2[C@@H](CO)O1)NCc1cc(F)ccc1F | 99 | - | . | - | - | - | -
COc1ccc(C#Cc2ccc3c(c2)O[C@@H](CN(C)C(=O)Nc2cccc(OC)c2)[C@@H](C)CN([C@@H](C)CO)S3(=O)=O)cc1 | ? | -89.5 | . | 105.1 | 108.2 | 36.7 | 33.5
Cc1nc(S(=O)(=O)N[C@@H]2CCCN(Cc3cccc(OCCO)c3)C2)cn1C | . | . | - | . | . | . | .
CCCC#Cc1cnc2c(c1)C(=O)N([C@H](C)CO)C[C@@H](C)[C@@H](CN(C)Cc1ccncc1)O2 | - | - | . | . | . | . | .
C[C@H](CO)N1C[C@H](C)[C@@H](CN(C)Cc2ccc(Oc3ccccc3)cc2)Oc2c(NC(=O)Nc3ccc(F)cc3)cccc2C1=O | 126 | - | . | - | - | - | -
O=C(Cc1ccccn1)NCC[C@H]1CC[C@H](NC(=O)c2ccccc2F)[C@@H](CO)O1 | - | - | . | . | . | . | .
COc1ccccc1CN1C[C@@H](C)[C@@H](OC)CN(C)C(=O)c2ccc(NC(C)=O)cc2OC[C@@H]1C | - | - | . | . | . | . | .
COCC(=O)Nc1ccc2c(c1)C(=O)N(C)C[C@@H](OC)[C@H](C)CN(C(=O)NC(C)C)[C@@H](C)CO2 | - | - | . | . | . | . | .
CCCN(C)C[C@H]1Oc2ncc(C#Cc3ccccc3OC)cc2C(=O)N([C@@H](C)CO)C[C@H]1C | . | - | . | . | . | . | .
SMILES | T cruzi growth-1 | Pf Dd2 inh | C diff HTS | T cruzi growth-2 | T cruzi growth-3 | NIH3T3 tox | NIH3T3 tox 2
O=C(N[C@H]1CC[C@@H](CCNC(=O)C2CC2)O[C@@H]1CO)c1ccncc1 | . | . | - | . | . | . | .
C/C=C/c1ccc([C@H]2[C@@H](CO)N(c3nc(CC)cs3)[C@H]2CNC(C)C)cc1 | 98 | - | - | 98 | - | - | 103
Cc1ccc(S(=O)(=O)Nc2ccc3c(c2)C(=O)N([C@H](C)CO)C[C@H](C)[C@@H](CN(C)CC2CCCCC2)O3)cc1 | - | - | - | . | . | . | .
CC(=O)N1[C@@H]2Cn3c(cccc3=O)[C@H]1[C@@H](C(=O)N[C@@H](C)c1ccccc1)[C@@H]2CO | . | - | - | . | . | . | .
CC(C)C#Cc1cnc2c(c1)C(=O)N([C@H](C)CO)C[C@H](C)[C@@H](CN(C)C(=O)Cc1ccncc1)O2 | - | - | - | . | . | . | .
CN(C)C(=O)c1ccc(-c2ccc([C@@H]3[C@H](CO)N4CCCCN(C(=O)C5CCC5)C[C@@H]34)cc2)cc1 | 105.9 | - | - | 103.0 | ? | - | -
C[C@@H]1CCCCO[C@@H](CN(C)Cc2ccc3c(c2)OCO3)[C@H](C)CN([C@@H](C)CO)C(=O)c2cc(NC(=O)Nc3ccccc3)ccc2O1 | - | - | - | . | . | . | .
CO[C@H](CN(C)S(=O)(=O)c1cccc(Cl)c1)[C@H](C)CN([C@H](C)CO)S(=O)(=O)c1ccc(Cl)cc1 | ? | - | . | 98.6 | - | 47.0 | 67.5
C[C@H](CO)N1C[C@H](C)[C@H](CN(C)C(=O)Cc2ccccc2)OCCCC[C@H](C)Oc2ccc(NC(=O)Nc3ccccc3)cc2C1=O | - | - | . | . | . | . | .
C[C@@H]1CCCCO[C@@H](CN(C)CC2CC2)[C@@H](C)CN([C@H](C)CO)C(=O)c2cc(NC(=O)Nc3ccc4c(c3)OCO4)ccc2O1 | - | ? | . | . | . | . | .
COc1ccc(NC(=O)Nc2ccc3c(c2)C(=O)N([C@@H](C)CO)C[C@H](C)[C@@H](CN(C)Cc2ccc4c(c2)OCO4)OCCCC[C@H](C)O3)cc1 | ? | - | - | 103 | - | - | 105
C[C@@H]1CCCCO[C@@H](CN(C)S(=O)(=O)c2ccc(F)cc2)[C@@H](C)CN([C@H](C)CO)C(=O)c2cc(NC(=O)C3CCCCC3)ccc2O1 | - | - | - | . | . | . | .
N#C[C@@H]1[C@@H](c2ccc(C#CC3CC3)cc2)[C@H](CO)N1S(=O)(=O)c1ccccc1 | 96 | - | - | ? | 102 | - | ?
C[C@H]1CCCCO[C@@H](CN(C)S(=O)(=O)c2cccs2)[C@@H](C)CN([C@@H](C)CO)C(=O)c2cc(NC(=O)Nc3ccc4c(c3)OCO4)ccc2O1 | 111 | - | - | 111 | - | - | -
